Results filed as inconclusive are left out. Calls of active or inactive are those of the source. How the source made its calls, unless noted: active means hit-call score of the fitted dose curve at least 0.9, where 1 is the maximum; inconclusive means response in the unintended direction; inactive means score below 0.9.
Experiments:
[1] = TOX21_p53_BLA_p2_viability: Viability Assessment in the Tox21 HCT-116 p53 Agonism Beta-lactamase Assay, Phase 2 (AID 2283591);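 further: compound exposure lasted 16 h at 37 °C; actives lower the ATP signal meaning cytotoxicity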
In short: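 Cytotoxicity readout: CellTiter-Glo ATP luminescence, 30 min at room temperature, after the beta-lactamase read. Cells were HCT116 exposed 16 h at 37C to compounds pin-transferred at 217-fold dilution from DMSO stocks.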

[2] = target: Cellular tumor antigen p53 (Homo sapiens) (UniProt P04637); test: TOX21_p53_BLA_p2_ratio: Tox21 HCT-116 p53 Agonism Beta-lactamase Assay, Ratio, Phase 2 (AID 2283592)
In short: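 Read-out is the blue/green (460/530 nm, 405 nm excitation) ratio after 2 h CCF4-AM loading, fitted as gain versus DMSO. Compounds, pinned at 217-fold dilution from DMSO stocks, stayed 16 h on HCT-116 beta-lactamase reporter cells seeded 5 h earlier.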

[3] = target: Cellular tumor antigen p53 (Homo sapiens) (UniProt P04637); test: TOX21_p53_BLA_p3_ratio: Tox21 HCT-116 p53 Agonism Beta-lactamase Assay, Ratio, Phase 3 (AID 2283596)
In short: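 Cells were seeded at 4000/well, rested 5 h at 37C, then dosed with DMSO compound solutions (217-fold dilution) for 16 h. CCF4-AM substrate was loaded for 2 h at room temperature, and the 460/530 nm emission ratio was fitted for gain of signal versus DMSO.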

THRA (gene 7067) = THRA (gene 7067) (UniProt P10827); test: TOX21_TRA_COA_Antagonist_Followup_ratio: Tox21 Thyroid Hormone Receptor alpha Antagonism through Coactivator Recruitment Follow-Up Assay, Ratio (AID 2283953)
In short: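 GST-TRα LBD 2.5 nM, BSA 0.10%, + cpd; then FITC-SRC-2 peptide 200 nM + Tb-anti-GST Ab 2 nM. TR-FRET ratio 520/495 nm. Norm: DMSO = 0%, T3 = 100%.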

THRB (gene 7068) = THRB (gene 7068) (UniProt P10828); test: TOX21_TRB_BLA_Antagonist_Followup_ratio: Tox21 Thyroid Hormone Receptor beta Antagonism Beta-lactamase (BLA) Follow-Up Assay, Ratio (AID 2283958)
In short: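 Beta-lactamase reporter ratio (460/530 nm, CCF4-AM substrate, 2 h room temperature) was read in TRb-bla HEK293T cells after 18 h compound treatment (11 concentrations, triplicate) at 37C in 2% charcoal-stripped FBS medium. Loss of signal fitted against DMSO.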

[4] = TOX21_TRB_BLA_Antagonist_Followup_viability: Viability Assessment in the Tox21 Thyroid Hormone Receptor beta Antagonism Beta-lactamase (BLA) Follow-Up Assay (AID 2283961)
In short: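 ATP-based CellTiter-Glo luminescence (30 min, room temperature) run in the same wells as the TRβ-bla readout. Cells: GeneBLAzer HEK293T expressing GAL4-TRβ LBD, exposed 18 h at 37C to compounds at 11 concentrations in triplicate, stripped-serum medium.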

[5] = CCTE_Harrill_HTTr_Viability_MCF7: CCTE's 6-hour Cell Viability Assessment for the High-Throughput Transcriptomics (HTTr) Platform, in MCF-7 cells cultured in DMEM + 10% fetal bovine serum, Harrill Lab (AID 2284010; active means hit-call score of the fitted dose curve at least 0.9, where 1 is the maximum; inactive means score below 0.9)
In short: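 Propidium iodide exclusion, imaged by high-content analysis, gauged viability after a six-hour exposure across eight concentrations. Cells were MCF-7 grown in DMEM with 10% fetal bovine serum; fits run in both directions against DMSO.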

[6] = CCTE_Harrill_HTTr_Apoptosis_MCF7: CCTE's 6-hour Apoptosis Assessment for the High-Throughput Transcriptomics (HTTr) Platform, in MCF-7 cells cultured in DMEM + 10% fetal bovine serum, Harrill Lab (AID 2284011; active means hit-call score of the fitted dose curve at least 0.9, where 1 is the maximum; inactive means score below 0.9)
In short: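 High-content imaging of CellEvent Caspase 3/7 Green signal follows a six-hour exposure, with eight concentrations per chemical. MCF-7 cells grown in DMEM plus 10% fetal bovine serum; activity fitted in both directions against DMSO.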

[7] = CCTE_Harrill_HTTr_CellCount_MCF7: CCTE's Cell Proliferation Assessment for the High-Throughput Transcriptomics (HTTr) Platform, Harrill Lab (AID 2284012);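 further: cells exposed to compound for six hours; intended direction is loss of nuclei count meaning fewer cells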
In short: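 Cell count from high-content imaging of Hoechst-labeled nuclei serves as viability/growth readout. Chemicals were applied to MCF-7 cells in eight concentrations for six hours, with fitting in both directions relative to DMSO.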

[8] = target: Cellular tumor antigen p53 (Homo sapiens) (UniProt P04637); test: TOX21_p53_BLA_p4_ratio: Tox21 HCT-116 p53 Agonism Beta-lactamase Assay, Ratio, Phase 4 (AID 2283601)
In short: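 Signal is the blue/green (460nm/530nm) ratio of cleaved versus uncleaved CCF4-AM substrate, read after 2 h substrate loading. Cells were HCT116 carrying the p53-responsive beta-lactamase reporter, dosed 16 h at 37C, 5% CO2; CellTiter-Glo measured in parallel.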

[9] = TOX21_p53_BLA_p5_viability: Viability Assessment in the Tox21 HCT-116 p53 Agonism Beta-lactamase Assay, Phase 5 (AID 2283600)
In short: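 Viability came from CellTiter-Glo ATP luminescence, read after 30 min at room temperature. Before this, HCT-116 p53-bla cells (4000/well) had 16 hours of compound exposure at 37C, with DMSO stocks diluted 217-fold on transfer.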

[10] = target: Cellular tumor antigen p53 (Homo sapiens) (UniProt P04637); test: TOX21_p53_BLA_p5_ratio: Tox21 HCT-116 p53 Agonism Beta-lactamase Assay, Ratio, Phase 5 (AID 2283599)
In short: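 Beta-lactamase reporter ratio (blue 460 nm over green 530 nm, 405 nm excitation) after 2 h CCF4-AM loading, in HCT-116 cells exposed 16 h at 37 C to compounds pinned at 217-fold dilution. Increases relative to DMSO baseline scored.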

Measured: outcome

Sequence of Cellular tumor antigen p53 (Homo sapiens) (P04637 whole entry, looked up): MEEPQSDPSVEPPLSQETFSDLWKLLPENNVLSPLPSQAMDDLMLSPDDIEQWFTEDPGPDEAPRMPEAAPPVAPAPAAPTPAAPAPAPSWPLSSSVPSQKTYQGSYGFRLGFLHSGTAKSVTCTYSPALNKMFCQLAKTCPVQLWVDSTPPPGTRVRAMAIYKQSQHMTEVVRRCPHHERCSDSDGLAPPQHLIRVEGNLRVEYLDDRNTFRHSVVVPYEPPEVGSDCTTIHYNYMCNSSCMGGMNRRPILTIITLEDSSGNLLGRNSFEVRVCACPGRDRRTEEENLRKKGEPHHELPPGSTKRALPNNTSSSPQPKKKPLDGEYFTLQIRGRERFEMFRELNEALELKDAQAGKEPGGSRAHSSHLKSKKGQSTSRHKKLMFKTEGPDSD
Sequence of THRA (gene 7067) (P10827 whole entry, looked up, the tested form may be a part): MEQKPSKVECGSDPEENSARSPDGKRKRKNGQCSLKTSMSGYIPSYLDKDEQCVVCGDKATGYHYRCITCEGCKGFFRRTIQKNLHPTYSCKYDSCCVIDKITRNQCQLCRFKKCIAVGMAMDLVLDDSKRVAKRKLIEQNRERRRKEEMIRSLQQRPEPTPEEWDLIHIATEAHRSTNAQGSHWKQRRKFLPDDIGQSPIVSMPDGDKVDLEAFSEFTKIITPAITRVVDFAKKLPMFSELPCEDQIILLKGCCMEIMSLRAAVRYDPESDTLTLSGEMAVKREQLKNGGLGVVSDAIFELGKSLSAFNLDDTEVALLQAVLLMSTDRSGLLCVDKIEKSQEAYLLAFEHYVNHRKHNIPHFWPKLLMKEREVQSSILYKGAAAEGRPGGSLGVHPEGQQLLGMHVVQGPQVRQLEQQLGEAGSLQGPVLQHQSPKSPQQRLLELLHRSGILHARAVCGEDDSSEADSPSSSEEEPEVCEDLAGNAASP
Sequence of THRB (gene 7068) (P10828 whole entry, looked up): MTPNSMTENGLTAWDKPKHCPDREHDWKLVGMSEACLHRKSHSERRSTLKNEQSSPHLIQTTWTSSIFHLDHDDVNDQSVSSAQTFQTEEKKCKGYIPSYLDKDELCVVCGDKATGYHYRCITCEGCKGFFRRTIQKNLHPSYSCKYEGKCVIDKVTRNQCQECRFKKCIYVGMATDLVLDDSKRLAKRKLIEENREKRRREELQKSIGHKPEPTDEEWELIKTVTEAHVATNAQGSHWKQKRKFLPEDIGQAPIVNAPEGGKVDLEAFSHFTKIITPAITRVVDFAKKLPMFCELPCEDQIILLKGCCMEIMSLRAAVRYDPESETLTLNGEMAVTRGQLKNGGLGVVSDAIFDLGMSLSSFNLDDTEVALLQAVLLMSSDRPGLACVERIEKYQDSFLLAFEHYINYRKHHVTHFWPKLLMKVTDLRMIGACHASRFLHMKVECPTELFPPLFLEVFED

Cc1nc(-c2ccc(OCC(C)C)c(C#N)c2)sc1C(=O)O
not listed: [8] | [9] | [10]
inactive: all other assays above

Cc1cc(C)c(NC(=O)C[C@H](CC(=O)O)c2cccc3ccccc23)c(C(=O)N2CCC3(CCCC3)CC2)c1
inactive: [1] | [2] | [3] | [8]

CCOC(=O)O[C@]1(C(=O)OCCl)CC[C@H]2[C@@H]3CCC4=CC(=O)C=C[C@]4(C)[C@H]3[C@@H](O)C[C@@]21C
inactive: [1] | [2] | [3] | [8]

CO/N=C(\C(=O)N[C@@H]1C(=O)N2C(C(=O)[O-])=C(C[n+]3cccc4c3CCC4)CS[C@H]12)c1csc(N)n1
inactive: [1] | [2] | [3] | [9] | [8]

O=C1c2ccccc2C(=O)C1c1ccc(Cl)cc1
inactive: [1] | [2] | [3] | [9]

NC(CS)C(=O)O (stereo not given)
inactive: [1] | [2] | [3] | [8]

O=C(O)c1ccc[n+]([O-])c1
inactive: [1] | [2] | [3] | [9] | [8]

NC(=O)N[C@@H](CCC(=O)O)C(=O)O
inactive: [1] | [2] | [3] | [10] | [8]

Source: PubChem BioAssay (EPA / NIEHS)
